Source: the supplement of paper PMC12632987
In all, about 4,500 sequences were measured (“median log2 fold change of GCK-ALFA target abundance (FLAG IP / Myc IP barcode read proportion)”: median about 0.078, lowest 2% from about -0.6 on). Only a selection was taken, and the lowest values are over-represented in it overall.

B1: GBRAP_52_5986 (protein)
chain: MKEEAKKIAEELVKLMLEGKEEEAEKLMKEIAENKSQEFILMVMEELAKMAKTATPEEVDAIVDTALMLGDIALEAGFDEAEIDDAEARVAAAAVENLKK
B2: GBRAP_64_6489 (protein)
chain: MEEIEESLEELLKLVEELLEAVKDLSEELQKKVEEVKRLVEEAKTASLEERLDLTVEAAKLLNEILKNPELTEEQKELAGLALDKASELAWLLFEAEEEE
B3: GBRAP_11_2748 (protein)
chain: KKEKLKEIAKAAEELAALLDKLIAEGVDNAELQAAAEKALKELAELVEKYGDESLKKLVAIIQEEFAQAKADPATAEAHWRNALAAARVLAGQVLLEIEE
B4: GBRAP_160_4544 (protein)
chain: KEKVEEAIKDIDERAAFVKSLVGKVSTEELINFFDVEVGSFIMELEELGLLTDELGEEIDKIADETKATLKANPNASDEEKKALIDEAAEKIKEAILKHS
B5: GBRAP_26_5425 (protein)
chain: LDEAVERAIERISAAAAELLDPETAAAVRAVVTDELLEAEEEIEEEDLSEEEVEELLEEVLEEIEEDLEELGVPAEKRARLVAVAEEELEEVLEEWKEER
B6: GBRAP_78_6625 (protein)
chain: EIKKLLEKALKKVEEAAKLATKIPSEEGIEILDHLIDAFEYIEEAIEEGGDLEKLEKALKHLEEALKEIEKLNNPELEELKKLVKEAIKLLKKAIELKKK
B7: GBRAP_39_5692 (protein)
chain: EEEEEDEDVVSYLQALAAGRLYETGKSLEEAYKEAKKILEEEAKRHPELKELLEELIKLADEKGEEAKEVLIGIAVLIEEGTPLEEIKEHIEKAINYFKK
B8: GBRAP_11_2756 (protein)
chain: KKEKLKEMAELAEKAAELVKKLLEEGVDNEELQEELEKVLKELKKLVKEYGDEADKKLVEIAEELWKKAKEDEENKEQYYKELLATLRVLSGDFLLEYEE
B9: GBRAP_160_4385 (protein)
chain: AAALAALAKEIEALRKEFEEEAKDLNTEETRTLAIGVLAEVAALAWENEAISEETKDKIFAIIDEAIEELKANKDAPPEEIVAITTEAFDKIIALVKAEA
B10: GBRAP_160_4108 (protein)
chain: SAGAEAILADFREVFAEVLELWDEVSPEELVAYYEVETGSVIMDAMENYGLSDETADRLLDIRDEAAARLLAHGNVSREEVERILAEALARIEAAVAAAA
B11: GBRAP_9_7157 (protein)
chain: MEELIEKVEEVIEDMLEEIKEVVPEEVKPAVEKRREEVKKRLEELGEDENATEEEIIEEAERLVRETLEEMKKLVDPETAKIVEAIALTAELEIEEIGEE
B12: GBRAP_184_5064 (protein)
chain: KIYEETIEVTNLEEAKEKMKELKEKIKNFKGDLIVHLKLPEFNKEIVKAILDELAEIKKAGYAKNITLGIDADTTEEEVDFLISTADEKGINVVVALREE
B13: GBRAP_160_4175 (protein)
chain: SEKLEEAEKKIKEIFEEAYKMMEGESAEERAAIVAVAFGEIILYLEEKGLLTDETEAKIDEIEDEAVEYILENPDLTEEELRELLEESAEKIIKALKENS
B14: GBRAP_160_4178 (protein)
chain: SEKIEEAEEEIEEIFEEAYEMMKGQTAEERAAIVDVAFGEIILYLEEKGLLTDETEAKIDEIRDETVSYILANPDLTDEELRELLEEAAEEIIEALRENS
B15: GBRAP_52_6269 (protein)
chain: MKELAEKLAKEFIETSLNGTEEEVKEFAKKLVETESQELIELMLEIVVEMAKSLNAEELEKLLDAFLILEDELEEAGKDTLPAEDAAAELAKLYMEKLKE
B16: GBRAP_52_5997 (protein)
chain: REERIEALARELVEATLAGDDERVRALLRRIAAELSDEEIVETVRLATRLLERDPRATLEDLANFIDLVEDVLEEEGKSDELIARVLGAIAEAIYEAELE
B17: GBRAP_52_5996 (protein)
chain: AEARIRALAEELVAAVLAGDEERVRAILRRIAAELSDEEIVETVRLATRLLARDPRATLEDLARFIDIVEEVLEEEGKSDRLIADVLGAIAEAIAEVEAE
B18: GBRAP_39_5719 (protein)
chain: EEEEEAENIFSYYEAVGAKKMYERGISLDELFAELYARARELAADDPELAAALDELRALAEAAGDEAKLAAAGLMSRLVEGEPREEILADAEKLIAYLKS
B19: GBRAP_128_3452 (protein)
chain: STEEKVKKAEELMNKIIESSDEEVPALAAELVDLIGESDDESAKAIAEVIIKKIPELSEEKLEILADVFVARRPELTPEKQEVLNEIAVAIGEEILEKEE
B20: GBRAP_125_2964 (protein)
chain: SEEEDLEALATLAKALGFDEDDVEEAVRLARKFGFKNTLIALFLAEGYDEVADLVEKLTEEEAKEVLKRLAEEIKKNPELTPEEVVKLAKELFEEVIAKK
B21: GBRAP_160_4000 (protein)
chain: MEEIEELKEEIEEIIDETIAAMEGLTPEERLTLVRGMVGEIIQLVEDSPAVSDEAEDEIAELGDELVEEVEANRDAPLEVWRELLERFLEEIKKILDKEE
B22: GBRAP_11_2888 (protein)
chain: KKEKLKELAELARKIAELIEKLLEEGTDNEELLKEIEKLLKELEKLTKEYADKGSQKLTEIAKELFKKALEDPENRKEYLEELLAAVRVLEGDYLLEYEE
B23: GBRAP_128_3538 (protein)
chain: SLEEVKKRAREVMEKIKNSSVEEAYEITKEFLEELKSLSLEEVEAAIEVLEELLPELSAEKLEAIADAMREMRPTLSPEKQRLVADLQVEALNEAEEKEE
B24: GBRAP_35_5578 (protein)
chain: EDKEMLLETVRDLAEATIEAIKEGDLDLAIALLEALLRTAELAVEELANDAEALEEIAALLERVIAAIKEHLADDPRVQALLARLEALLARTKALLAAVK
B25: GBRAP_184_5199 (protein)
chain: KVLEIEVTVSNLEEAKKKMEEILAKAKEEKADLLLILDLKTSTKEIIETIMNALGKIKKEGYAPNVLVELEGDLSDENIDLAFKLADEAGVSLVIALPEE
B26: GBRAP_11_2855 (protein)
chain: KKEKLKEIAELAKKAIELLKELLKKGVDDKELQKKIKELLEKLLELVKKYLDEASVKLAKEALESFKKSLEDPENKEKYINESLAFLEVLLGDVLLEIDE
B27: GBRAP_139_3755 (protein)
chain: SKTEEAIKEIVELVKDPNATLEEIEEKVKEIAKELDEESIKKVLKAAAEAAKSLSVERIEELEERFIKILKEEGRSEDVIDFLEGEFNEAAALSAYREEL
B28: GBRAP_196_5419 (protein)
chain: SLVQEARKINEEAEKRLKATDKEVTVVVSTGDLERHREAVEKAIDYAKEHPDELVLLVFMDDLETALEAARYAKELAEKEGVDLVVEVASRELEEHPDEE
B29: GBRAP_14_3875 (protein)
chain: MEEIKKIIDDMVAEIVAFVKEVSPEIAPEVEKRLNEIREKTLARIEETGDPLAAFDAMEEEMIAAMEEITADLPEEDRTAILAELRVRLAEARYRIDEVL

What follows are binders tested against GABARAP, O95166 (assay: median log2 fold change of GCK-ALFA target abundance (FLAG IP / Myc IP barcode read proportion) (log2 ratio); each designed protein is fused to an ALFA-tag nanobody in HEK293 cells to bring the named protein to FLAG-tagged glucokinase (GCK); Myc marks an untargeted standard; higher = target protein stabilised (more abundant)). Conditions: target protein: 3xFLAG-MCP-GCK-ALFA reporter; HEK293 landing pad (RPLP).
Chain of GABARAP, O95166 (O95166 whole entry, the tested form may be a part): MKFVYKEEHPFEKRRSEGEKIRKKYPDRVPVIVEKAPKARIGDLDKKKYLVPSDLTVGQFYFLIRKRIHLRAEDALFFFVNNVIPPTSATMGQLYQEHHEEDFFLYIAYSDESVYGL
How it was run: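 The readout is target abundance, the per-binder median log2 ratio of FLAG to Myc barcode read proportions. It came from HEK293 landing-pad cells carrying a recombined ALFA-nanobody-fused binder library, induced with 2 μg mL^−1 doxycycline and transfected with a plasmid for a FLAG-tagged target and a Myc-tagged standard. After 48 h, lysates were immunoprecipitated with anti-FLAG and anti-Myc, and circular RNA barcodes were reverse transcribed, amplified and sequenced. Each barcode needed a proportion of at least 10^−7 in both replicates and each binder at least 3 barcodes per replicate, a pseudocount of 10^−6 was added, and the replicates were pooled.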

Row | Binder | median log2 fold change
1 | B1 | -0.152
2 | B2 | 0.0238
3 | B3 | 0.194
4 | B4 | 0.0163
5 | B5 | -0.608
6 | B6 | 0.283
7 | B7 | 0.284
8 | B8 | 0.0874
9 | B9 | -0.171
10 | B10 | -0.764
11 | B11 | -0.11
12 | B12 | 0.127
13 | B13 | -0.178
14 | B14 | -0.598
15 | B15 | 0.267
16 | B16 | -0.74
17 | B17 | -0.179
18 | B18 | 0.194
19 | B19 | 0.274
20 | B20 | -0.94
21 | B21 | -0.0825
22 | B22 | -0.0328
23 | B23 | 0.273
24 | B24 | -0.85
25 | B25 | -0.0295
26 | B26 | 0.193
27 | B27 | 0.234
28 | B28 | 0.0489
29 | B29 | 0.256
